In PubChem BioAssay:
Calls of active or inactive are those of the source. Unless noted, no rule for the calls is given here.

What was measured:
[1] = anti-His antibody binders, primary screen, artefact control for SMM control protein annotation, biochemical, small-molecule microarray, 635 nm fluorescence (AID 1128); details: anti-His Alexa647 antibody binding, higher = more signal;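 also: score merges feature fluorescence with signal-to-noise for each printed compound spot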
[2] = system: Human papillomavirus type 1a E7 protein (residues 1-88); assay: HPV1a E7 small-molecule binders, primary screen, biochemical, small-molecule microarray, residues 1-88, 635 nm (AID 1129); details: small-molecule microarray binding, fluorescence 635 nm; higher = more signal
[3] = target: Focal adhesion kinase 1 (Homo sapiens) (UniProt Q05397); assay: small-molecule microarray binders of FAK, primary screen, biochemical, 635/667 nm fluorescence, BSA, DTT (AID 1130); details: PTK2 binding, 635 nm fluorescence, higher = more signal;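 also: composite of spot emission at 667 nm and signal to noise over triplicate slides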
[4] = system: Fibrinogen (Alexa647-labelled); assay: fibrinogen binders on compound microarrays, profiling panel, artefact control for SMM control-protein annotation, biochemical, small-molecule microarray, 635/667 nm fluorescence (AID 1131); details: fibrinogen-A647 binding fluorescence, higher = more signal;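 also: z-score merges 667 nm fluorescence with per-spot signal-to-noise over triplicate slides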
[5] = target: Follistatin (Homo sapiens) (UniProt P19883); assay: follistatin binders on small-molecule microarrays, primary screen, biochemical, small-molecule microarray, 635/667 nm fluorescence (AID 1132); details: FST binding, 635 nm fluorescence, higher = more signal
[6] = target: Fibroblast growth factor 2 (Homo sapiens) (UniProt P09038); assay: FGF2 binders on small-molecule microarrays, primary screen, biochemical, small-molecule microarray, 635/667 nm fluorescence (AID 1133); details: small-molecule microarray binding, FGF2, fluorescence 635/667; higher = more signal
[7] = mitochondrial membrane potential change in A549 cells, profiling panel, cell-based, JC-1 fluorescence, basal, 24 h, 100 nL (AID 1138); details: higher = more signal;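 also: A549 lung adenocarcinoma cells under basal conditions with no added stimulus; test concentration not given here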
Lefty1 = Lefty1 binders on small-molecule microarrays, primary screen, biochemical, small-molecule microarray, 635/667 nm fluorescence (AID 1139); details: small-molecule microarray binding, fluorescence 635/667; higher = more signal
[8] = system: wheat germ agglutinin (Triticum aestivum), Alexa647-labelled; assay: wheat germ agglutinin binders on compound microarrays, profiling panel, artefact control for SMM control-protein annotation, biochemical, small-molecule microarray, 635/667 nm fluorescence (AID 1140); details: WGA-A647 binding, 635 nm fluorescence, higher = more signal;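 also: score merges 667 nm feature emission with signal to noise over triplicate slides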
[9] = target: Luciferin 4-monooxygenase (Photinus pyralis) (UniProt P08659); assay: firefly luciferase enzyme inhibitors, primary screen, biochemical, luminescence, purified enzyme, 2006 set (AID 1141); details: SteadyGlo luminescence, 30 min, higher = more signal, called active from +8 up or from −8 down;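 also: cell-free assay with purified firefly luciferase at 100 ng per well in PBS; test concentration not given here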
[10] = system: Wnt5a (protein binding on small-molecule microarray); assay: Wnt5a binders on small-molecule microarray, primary screen, biophysical, 635/667 nm fluorescence (AID 1142); details: 635 nm fluorescence, higher = more signal;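 also: fluorescence read at 667 nm with signal to noise per printed feature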
[11] = cell viability in Huh7 cells, primary screen, cytotoxicity control for HCV replication inhibitor project, CellTiter-Glo luminescence, basal, 48 h (AID 1143); details: Huh7 HCV replicon, higher = more signal, called active from +8 up or from −8 down;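 also: Huh7 hepatoma cells carrying a hepatitis C replication reporter with no stimulus; test concentration not given here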
[12] = P. aeruginosa biofilm formation inhibitors, primary screen, PAO1 strain, BacTiter-Glo luminescence, LB-PBS (AID 1144); details: 12 h, higher = more signal
[13] = CREB reporter modulators without forskolin, primary screen, cell-based, PC12, CRE-LacZ reporter, unstimulated (AID 1145); details: no forskolin, luminescence, 4.5 h, higher = more signal, called active from +8 up or from −8 down
[14] = CREB reporter modulators under forskolin, primary screen, cell-based, PC12, CRE-LacZ reporter, forskolin-stimulated (AID 1146); details: luminescence, 4.5 h, higher = more signal, called active from +8 up or from −8 down;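 also: PC12 cells with 6xCRE LacZ reporter stimulated by forskolin 10 µM; beta-galactosidase reporter signal reflecting CREB driven transcription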
[15] = target: Streptavidin (Streptomyces avidinii) (UniProt P22629); assay: streptavidin binders on small-molecule microarray, primary screen, artefact control for SMM compound annotation, biophysical, 635/667 nm fluorescence (AID 1147); details: streptavidin binding, higher = more signal;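 also: signal reflects streptavidin binding to arrayed compounds as a control protein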
[16] = small-molecule binders of probe aInhba, primary screen, biochemical, small-molecule microarray, 635/667 nm fluorescence (AID 1148); details: higher = more signal;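 also: score merges 667nm spot fluorescence with signal-to-noise for antibody binding to printed compounds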
Torsin-1A (Homo sapiens) [17] = target: Torsin-1A (Homo sapiens) (UniProt O14656); assay: torsin A binders from cell lysate, primary screen, small-molecule microarray, wild-type, 635/667 nm (AID 1149); details: COS7 hTOR1A-WT lysate, 635 nm fluorescence, higher = more signal
Torsin-1A (Homo sapiens) [18] = target: Torsin-1A (Homo sapiens) (UniProt O14656); assay: small-molecule binders of mutant TOR1A in lysate, primary screen, cell lysate, small-molecule microarray, COS7 lysate, 635/667 nm fluorescence (AID 1150); details: COS7 hTOR1A mutant lysate, 635 nm fluorescence, higher = more signal;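 also: score pools 667 nm emission and signal to noise measuring lysate protein binding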
[19] = system: Sonic hedgehog protein (Shh); assay: small-molecule binders of Shh protein, primary screen, biochemical, small-molecule microarray, 635/667 nm fluorescence (AID 1151); details: small-molecule microarray binding, 635 nm fluorescence; higher = more signal;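 also: Shh protein binding to compounds spotted on small-molecule microarray slides; score combines spot fluorescence intensity with signal-to-noise across triplicate slides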

Chain of Luciferin 4-monooxygenase (Photinus pyralis) (P08659 whole entry, looked up): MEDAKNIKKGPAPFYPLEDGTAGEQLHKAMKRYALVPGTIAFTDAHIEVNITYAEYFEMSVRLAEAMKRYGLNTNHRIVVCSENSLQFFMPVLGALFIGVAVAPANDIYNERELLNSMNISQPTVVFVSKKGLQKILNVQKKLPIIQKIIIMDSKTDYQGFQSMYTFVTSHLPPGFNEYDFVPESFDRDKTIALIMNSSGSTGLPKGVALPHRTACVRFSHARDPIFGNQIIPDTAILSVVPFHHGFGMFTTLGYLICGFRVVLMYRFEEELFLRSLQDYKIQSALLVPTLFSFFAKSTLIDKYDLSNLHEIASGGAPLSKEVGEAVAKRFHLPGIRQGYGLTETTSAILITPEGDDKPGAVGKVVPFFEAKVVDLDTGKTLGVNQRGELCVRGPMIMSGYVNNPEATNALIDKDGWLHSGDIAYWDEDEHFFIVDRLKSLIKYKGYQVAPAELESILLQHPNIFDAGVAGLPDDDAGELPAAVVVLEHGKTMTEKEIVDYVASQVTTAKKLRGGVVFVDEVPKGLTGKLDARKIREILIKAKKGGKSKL
Chain of Focal adhesion kinase 1 (Homo sapiens) (Q05397 whole entry, looked up): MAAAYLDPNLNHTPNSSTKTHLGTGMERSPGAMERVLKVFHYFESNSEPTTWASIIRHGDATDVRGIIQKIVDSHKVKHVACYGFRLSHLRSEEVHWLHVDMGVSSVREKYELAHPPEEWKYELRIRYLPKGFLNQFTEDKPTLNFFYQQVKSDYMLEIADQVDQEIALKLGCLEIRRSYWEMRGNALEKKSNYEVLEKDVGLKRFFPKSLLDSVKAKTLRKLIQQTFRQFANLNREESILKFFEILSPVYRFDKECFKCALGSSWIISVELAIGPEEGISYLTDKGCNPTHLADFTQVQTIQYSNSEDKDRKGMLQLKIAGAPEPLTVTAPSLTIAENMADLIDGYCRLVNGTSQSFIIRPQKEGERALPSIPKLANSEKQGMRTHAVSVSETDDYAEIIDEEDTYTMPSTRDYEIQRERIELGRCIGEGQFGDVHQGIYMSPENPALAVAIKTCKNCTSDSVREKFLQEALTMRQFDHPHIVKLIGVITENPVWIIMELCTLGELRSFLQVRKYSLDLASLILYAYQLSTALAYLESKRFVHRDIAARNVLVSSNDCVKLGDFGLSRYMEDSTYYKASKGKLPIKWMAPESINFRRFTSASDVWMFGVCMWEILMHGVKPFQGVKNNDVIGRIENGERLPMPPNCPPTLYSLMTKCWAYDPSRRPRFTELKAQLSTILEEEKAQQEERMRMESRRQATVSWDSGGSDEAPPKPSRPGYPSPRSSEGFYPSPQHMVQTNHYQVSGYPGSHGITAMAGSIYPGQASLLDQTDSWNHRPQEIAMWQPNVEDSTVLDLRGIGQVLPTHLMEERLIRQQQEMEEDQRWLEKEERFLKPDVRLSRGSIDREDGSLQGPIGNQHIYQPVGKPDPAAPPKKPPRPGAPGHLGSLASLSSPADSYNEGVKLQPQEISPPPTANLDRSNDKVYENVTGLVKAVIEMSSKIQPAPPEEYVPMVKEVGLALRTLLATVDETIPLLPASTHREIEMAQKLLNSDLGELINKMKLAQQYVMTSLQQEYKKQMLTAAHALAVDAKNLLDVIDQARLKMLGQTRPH
Chain of Fibroblast growth factor 2 (Homo sapiens) (P09038 whole entry, looked up): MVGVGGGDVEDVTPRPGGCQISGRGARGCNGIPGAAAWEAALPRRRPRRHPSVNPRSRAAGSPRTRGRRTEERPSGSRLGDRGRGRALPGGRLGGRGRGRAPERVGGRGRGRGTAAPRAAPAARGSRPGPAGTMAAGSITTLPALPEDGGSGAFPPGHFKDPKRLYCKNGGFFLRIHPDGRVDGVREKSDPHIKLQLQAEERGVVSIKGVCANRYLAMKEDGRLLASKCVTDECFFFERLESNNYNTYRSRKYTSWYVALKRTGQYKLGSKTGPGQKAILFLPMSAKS
Chain of Streptavidin (Streptomyces avidinii) (P22629 whole entry, looked up): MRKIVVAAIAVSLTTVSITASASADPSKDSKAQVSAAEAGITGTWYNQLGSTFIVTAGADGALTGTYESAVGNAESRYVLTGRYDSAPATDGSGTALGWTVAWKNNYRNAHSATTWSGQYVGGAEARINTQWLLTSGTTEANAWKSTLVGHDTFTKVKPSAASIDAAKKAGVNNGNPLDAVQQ
Chain of Follistatin (Homo sapiens) (P19883 whole entry, looked up): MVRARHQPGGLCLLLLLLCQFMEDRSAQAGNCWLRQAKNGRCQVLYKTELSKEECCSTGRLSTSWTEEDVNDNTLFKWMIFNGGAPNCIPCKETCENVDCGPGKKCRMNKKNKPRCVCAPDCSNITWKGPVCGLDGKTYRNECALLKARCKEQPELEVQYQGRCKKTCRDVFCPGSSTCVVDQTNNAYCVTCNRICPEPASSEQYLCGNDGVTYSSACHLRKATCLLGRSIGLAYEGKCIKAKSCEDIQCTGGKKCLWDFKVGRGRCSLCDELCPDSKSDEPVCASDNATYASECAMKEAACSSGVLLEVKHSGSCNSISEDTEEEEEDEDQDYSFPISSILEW
Chain of Torsin-1A (Homo sapiens) (O14656 whole entry, looked up): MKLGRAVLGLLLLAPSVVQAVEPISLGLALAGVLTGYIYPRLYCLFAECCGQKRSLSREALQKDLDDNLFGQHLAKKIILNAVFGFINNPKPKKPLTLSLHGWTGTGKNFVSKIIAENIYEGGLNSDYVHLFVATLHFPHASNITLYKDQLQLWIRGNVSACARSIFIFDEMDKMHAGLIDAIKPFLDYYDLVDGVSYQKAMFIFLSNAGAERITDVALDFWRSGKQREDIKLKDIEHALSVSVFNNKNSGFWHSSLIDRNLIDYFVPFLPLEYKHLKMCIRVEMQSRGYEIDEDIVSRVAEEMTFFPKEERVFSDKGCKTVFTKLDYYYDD

Structure (SMILES)	composite z-score [1]	composite z-score [2]	composite z-score [3]	composite z-score [4]	composite z-score [5]	composite z-score [6]	z-score [7]	composite z-score (Lefty1)	composite z-score [8]	z-score [9]	composite z-score [10]	z-score [11]	z-score [12]	z-score [13]	z-score [14]	composite z-score [15]	composite z-score [16]	composite z-score (Torsin-1A (Homo sapiens) [17])	composite z-score (Torsin-1A (Homo sapiens) [18])	composite z-score [19]
O=C1OCCC/C=C\[C@H]2OC34C=CCN(CCN5CCOCC5)C(=O)[C@H]3N(CCCCCCO)C(=O)[C@@H]4C12 (stereo not given in full)	3.45	0.167	-0.447	-0.613	-0.318	-0.25	1.13	0.337	0.33	-1.05 (inactive)	-0.089	-0.129 (inactive)	-1.18 (inactive)	0.325 (inactive)	-0.0772 (inactive)	-0.215	-0.0791	0.944	-0.404	0.837
COC(=O)[C@@]1(Cc2ccc(OC)cc2)[C@H]2c3cc(C(=O)N(C)C)n(C[C@H](O)CO)c3C[C@H]2CN1C(=O)c1ccccc1	0.396	1.2	1.17	0.904	0.291	-1.16	0.193	-0.908	1.34	0.543 (inactive)	0.533	-2.58 (inactive)	-0.0273 (inactive)	0.39 (inactive)	1.33 (inactive)	1.41	0.116	0.219	1.16	-0.753
COc1ccc([Si](C)(C)[C@@H]2[C@@H](CC(=O)N(CCO)Cc3ccccc3)O[C@]3(C(=O)N(c4ccccc4)c4ccccc43)[C@H]2C)cc1	1.13	1.14	0.437	0.874	1.07	0.716	0.0115	1.29	0.291	0.293 (inactive)	0.272	-7.08 (inactive)	-0.334 (inactive)	7.53 (inactive)	-2.26 (inactive)	0.675	-0.125	0.555	0.3	1.17
COCCOC(=O)N1C(=O)[C@@]2(c3cc(C#CCCO)ccc31)[C@H](C(=O)Nc1nc3ccccc3s1)[C@H]1C(=O)O[C@H](c3ccccc3)[C@H](c3ccccc3)N1[C@@H]2c1ccccc1OCCO	1.87	1.2	0.764	0.866	1.12	0.69	-2.25	0.573	0.902	-0.551 (inactive)	0.585	-1.41 (inactive)	0.235 (inactive)	-0.0526 (inactive)	0.595 (inactive)	0.968	0.949	0.759	1.12	0.881
C=C(COC)/C(=C/C[C@H](OC(=O)c1ccncc1)c1ccccc1OCCO)c1cnc2ccccc2c1	0.717	1.23	0.241	1.01	1.4	1.35	0.662	1.5	1.04	-0.212 (inactive)	0.488	-0.854 (inactive)	-1.13 (inactive)	3.24 (inactive)	1.42 (inactive)	0.294	0.156	1.57	1.42	2.22
COc1cc2c(cc1OC)CN(C(=O)[C@@H]1[C@H]3C(=O)O[C@H](c4ccccc4)[C@H](c4ccccc4)N3[C@H](c3ccc(OCCO)cc3)[C@@]13C(=O)Nc1ccccc13)CC2	1.04	1.25	0.164	0.971	1.31	1.26	-0.957	1.19	1.3	-1.65 (inactive)	0.758	-1.06 (inactive)	-1.46 (inactive)	0.829 (inactive)	-0.437 (inactive)	0.607	0.188	1.06	0.858	1.93
O=C(NCC(F)(F)F)[C@@H]1c2ccccc2C(=O)N(Cc2ccc(OC(F)(F)F)cc2)[C@H]1c1ccc(CO)cc1	0.191	-0.0826	0.518	-0.344	1.02	0.45	0.845	0.713	0.444	1.36 (inactive)	0.119	-2.41 (inactive)	-0.652 (inactive)	0.531 (inactive)	0.118 (inactive)	-0.176	-0.0672	0.176	-0.0108	1.74
CC1=C([C@H](O)CCc2ccccc2)[C@H](CO)[C@@H]2C(=O)N(C)C(=O)[C@@H]2C1	0.32	-0.183	0.332	0.431	0.172	0.227	1.48	0.475	0.133	-1.01 (inactive)	-0.124	-0.0547 (inactive)	-0.518 (inactive)	-0.321 (inactive)	-0.33 (inactive)	0.591	-0.218	0.285	0.0992	0.656
[N-]=[N+]=Nc1ccccc1[C@@H]1OC(c2ccc(OCCCO)cc2)=N[C@]1(Cc1ccccc1)C(=O)NCC(O)CO (stereo not given in full)	2.23	0.95	0.587	0.966	1.4	1.06	1.63	-0.823	1.2	-4.93 (inactive)	0.951	-3 (inactive)	0.255 (inactive)	0.834 (inactive)	-1.8 (inactive)	1.34	0.572	0.436	1.47	-0.231
C=CCOC(=O)[C@H]1[C@@H]2C(=O)O[C@@H](c3ccccc3)[C@@H](c3ccccc3)N2[C@@H](c2ccc(OCCOC(=O)[C@H]3C[C@H]4C(=O)N[C@@H](CCCCNC(C)=O)C(=O)N4[C@H]3c3ccc(O)cc3)cc2)[C@]12C(=O)Nc1ccccc12	2.7	1.12	0.765	0.732	1.4	1.63	-1.16	1.1	0.538	-2.37 (inactive)	0.228	-1.59 (inactive)	-1.57 (inactive)	0.147 (inactive)	-0.542 (inactive)	-0.292	-0.146	0.757	0.835	1.75
